Source: PubChem (National Center for Advancing Translational Sciences (NCATS))
Tau fibril ThT = tau fibrillization inhibition (ThT binding); recombinant tau K18 P301L, heparin-induced fibrillization, ThT fluorescence; AID 1460; 270,000 compounds, 2.1% hits; Potency, µM (series often up to 57.4 µM), for inactives: top-dose activity, negative = inhibition, most hits filed as inhibitors; P10636; further: potency means the concentration at half of the fitted maximal effect; nearly all actives have a fitted effect of over 55% in size
Target sequence (P10636 561-689 P618L limits assumed): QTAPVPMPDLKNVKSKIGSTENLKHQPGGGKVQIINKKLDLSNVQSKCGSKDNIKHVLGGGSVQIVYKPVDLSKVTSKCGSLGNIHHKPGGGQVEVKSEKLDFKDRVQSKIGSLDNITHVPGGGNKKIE
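Fibril formation assay: tau K18 P301L at 15 uM with trace Alexa 594 label, heparin inducer 20 uM, pH 7 sodium acetate buffer, 37 C for 6 hr; endpoint ThT signal.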
Tau fluor cs = counter-screen for tau fibril formation inhibitors. tau K18 P301L Alexa594 fluorescence, heparin fibrillization. Potency, µM (highest dose often 57.7 µM), for the others: at the top dose activity change, negative = decrease. 280,000 compounds, 0.93% hits. AID 1463; further: potency means the concentration at half of the fitted maximal effect; nearly all actives have a fitted effect of over 55% in size
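Human tau K18 P301L (15 uM unlabeled, 0.24 uM Alexa 594-labeled) in 100 mM sodium acetate pH 7 with 20 uM heparin, 6 hr at 37 C. ThT 30 uM added, 1 hr ambient; Alexa 594 FP and total fluorescence read at 555/632 nm.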
FBPA coupling cs = inhibits coupling enzyme system, counter-screen for aldolase hits. coupling enzyme system counterscreen, AmpLite Red fluorescence. activity change, negative = inhibition, % at 58.2 µM, hits read low. 290,000 compounds, 0.67% hits. AID 2472; in the data active means activity change below about -30%
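Counterscreen lacking aldolase: glyceraldehyde-3-phosphate coupling-enzyme reagent preincubated 10 min at RT with compound (at 57.5 uM final), then substrate/coupling system with AmpLite Red added; fluorescence read at 525/598 nm after 20 min RT.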
Tau FP inhib = tau fibrillization inhibition (FP); P10636; K18 P301L tau heparin fibrillization, Alexa594 FP, 6 h; Potency, µM (highest dose often 57.7 µM), without a hit: top-dose activity, negative = inhibition, usual class: inhibitors; 280,000 compounds, 0.39% hits; further: potency means the concentration at half of the fitted maximal effect; nearly all actives have a fitted effect of over 55% in size
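K18 P301L tau (15 uM unlabeled/0.24 uM Alexa 594-labeled, final) + compound + heparin 20 uM final; 100 mM NaOAc pH 7; 6 hr 37 C; ThT 30 uM final added, 1 hr RT; FP ex 555/em 632 nm.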
JMJD2E inh = blocks human JMJD2E demethylase activity; B2RXH2; JMJD2E catalytic domain, FDH-coupled NADH fluorescence (FDH is formaldehyde dehydrogenase); Potency, µM (doses to about 57.1 µM), inactives show top-dose activity change, negative = inhibition, usual class: inhibitors; 230,000 compounds, 1.6% hits; AID 2147; active means well fitted inhibition curve with a large enough effect, not every such curve was filed as active; inconclusive means small, poorly fitted or top-dose-only effect, or another doubt; inactive means no such curve, though single readings can be large or run the other way;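 further: potency means the concentration at half of the fitted maximal effect; 0% = wells with enzyme and -100% = buffer wells without enzyme; nearly all actives have a fitted effect of over 50% in size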
Target sequence (B2RXH2 1-337 limits assumed): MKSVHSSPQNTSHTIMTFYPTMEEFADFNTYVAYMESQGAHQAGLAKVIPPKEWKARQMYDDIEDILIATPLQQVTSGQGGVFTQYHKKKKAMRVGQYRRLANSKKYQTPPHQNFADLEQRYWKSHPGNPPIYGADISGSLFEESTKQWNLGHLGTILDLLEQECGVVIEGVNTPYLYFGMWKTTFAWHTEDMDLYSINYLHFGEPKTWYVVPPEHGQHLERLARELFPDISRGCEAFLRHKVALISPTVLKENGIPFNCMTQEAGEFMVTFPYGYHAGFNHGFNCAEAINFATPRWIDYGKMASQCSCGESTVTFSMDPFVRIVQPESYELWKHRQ
* = called active by the depositor; ? = inconclusive; / = no result given; [ ] = remark or other dose. Most compounds without a hit are left out; they make up all but 3% or so of the library. Unless noted, the call rests on the fitted dose curve; in most records, active means well fitted curve in the direction sought with a large enough effect; inconclusive means small, poorly fitted or top-dose-only effect, or another doubt; inactive means no such curve, though single readings can be large; an effect the other way counts as inactive or inconclusive. Unless noted, on the % scale 0 is the no-effect control and ±100 the full control effect.

SMILES	Tau fibril ThT	Tau fluor cs	FBPA coupling cs	Tau FP inhib	JMJD2E inh
COc1cc2c(cc1O)[C@H]1Cc3ccc(OC)c(O)c3CN1CC2	/	/	-38*	/	?
CC(N)[C@@H](O)c1ccccc1 (some centres undefined)	0%	0%	0	-4%	9%
COC(=O)C1C(O)C(C)C(O)C(C)/C=C\C=C(/C)C(=O)Nc2c(C)c(OC(C)=O)c3c(c2O)C(=O)C(C)=C2OCOC(=C23)/C(C)=C/C(C)(O)C(O)C(C)C1O (centres undefined)	32µM*	?	-30*	?	?
Cc1ccc(-n2c(O)c(/C=C/C=Nc3ccccc3)c(=O)[nH]c2=O)cc1	-8%	-9%	6	6%	-13%
CCCOC(=O)c1cc2c(cn1)[nH]c1ccccc12	?	?	/	-17%	/
CC(C)C[C@H]1C(=O)N2CCC[C@@H]2[C@]2(O)O[C@](NC(=O)[C@@H]3C=C4c5cccc6[nH]c(Br)c(c56)C[C@H]4N(C)C3)(C(C)C)C(=O)N12	?	?	-5	4%	?
Oc1ccc(/C=N/NP(=S)(c2ccccc2)c2ccccc2)c(O)c1O	25µM*	?	-16	?	14µM*
CC(C)[C@H]1C(=O)N2CCC[C@H]2[C@]2(O)O[C@](NC(=O)[C@@H]3C=C4c5cccc6[nH]cc(c56)C[C@H]4N(C)C3)(C(C)C)C(=O)N12	?	?	-46*	?	?
CCN(CC)c1ccc(N=Cc2c(O)n(-c3ccccc3C)c(=O)[nH]c2=O)cc1	20µM*	-30%	0	0%	-25%
O=C(O)c1ccccc1-c1c2cc(Br)c(=O)cc-2oc2[c]([Hg])c(O)c(Br)cc12	?	?	-20	?	5µM*
CCOc1ccc(-c2nc(CSCC(=O)NCCc3ccc(OCC)c(OCC)c3)c(C)o2)cc1	?	-10%	/	-15%	/
COc1ccc(CN2CCc3nc(N4CCN(c5ccc(F)cc5)CC4)ncc3C2)c(OC)c1OC	?	-17%	/	-1%	/
CC(C)C1(C)N=C(c2ncccc2C(=O)O)NC1=O (centres undefined)	-7%	-12%	3	-7%	-16%
Cc1[nH]n(-c2ccccc2)c(=O)c1C(c1cccc([N+](=O)[O-])c1O)c1c(C)[nH]n(-c2ccccc2)c1=O	7.9µM*	?	-11	-9%	0%
COc1cccc(N2CCN(Cc3cccc(Cl)c3)CC2)c1	?	-18%	2	5%	-11%
CC1=NN(c2ccccc2)C(=O)C1=C(C)C	11µM*	?	2	-9%	-7%
CCc1c(C(=O)OC)ncc2[nH]c3cc(OC)c(OC)cc3c12	?	16µM*[quencher]	/	6%	?
O=C(O)c1ccccc1O	-8%	-8%	3	-6%	?
CC1=CC2/C=C(\C)CCC(O)C(O)/C=C/C(=O)C23C(=O)NC(CC(C)C)C3C1C (centres undefined)	?	-3%	-1	-9%	1%
N[C@@H](Cn1oc(=O)[nH]c1=O)C(=O)O	-8%	-12%	-3	-3%	20µM*
COc1cc(C(C#N)N2CCOCC2)ccc1O (centres undefined)	0%	5%	-35*	4%	?
Cc1cccc(N2C(=O)NC(=O)/C(=C\c3cnc(-c4ccccc4)nc3)C2=O)c1	5%	2%	17	4%	-6%
Nc1c(C(=O)Nc2ccc(Cl)c(C(F)(F)F)c2)sc2nc3c(cc12)N1CCC3CC1	?	5µM*[quencher]	/	?	/
CC(C)C[C@H](NC(=O)[C@H](CC(C)C)NC(=O)[C@H](Cc1ccccc1)NC(=O)[C@@H](N)Cc1ccc(O)cc1)C(=O)N[C@@H](CCCN=C(N)N)C(=O)N[C@@H](CC(N)=O)C(=O)N1CCC[C@H]1C(=O)O	/	/	3	/	/
CCOc1ccc(-n2c(O)c(C=Nc3ccc(N(CC)CC)cc3)c(=O)[nH]c2=O)cc1	?	-26%	-3	-1%	-6%
SMILES	Tau fibril ThT	Tau fluor cs	FBPA coupling cs	Tau FP inhib	JMJD2E inh
O=C1NC(=O)N(Cc2ccc(F)cc2)C(=O)/C1=C\c1ccc([N+](=O)[O-])s1	/	?	-6	0.35µM*	28µM*
COc1cc(C(c2c(C)[nH]n(-c3ccccc3)c2=O)c2c(C)[nH]n(-c3ccccc3)c2=O)cc(OC)c1OC	?	-20%	0	-2%	9%
CN[C@@H]1C[C@H](c2ccc(Cl)c(Cl)c2)c2ccccc21	-23%	-19%	3	1%	8%
CC(C)c1ccc(N2C(=O)NC(=O)/C(=C\c3cnc(-c4ccccc4)nc3)C2=O)cc1	22µM*	-19%	11	?	20µM*
CCOC(=O)c1ncc2[nH]c3ccc(OCc4ccccc4)cc3c2c1COC	?	4µM*[quencher]	0	-16%	/
COc1c(C)cc(Br)cc1C(=O)Nc1ccc(-c2nc3ncccc3o2)cc1	?	-16%	/	-4%	/
COCCCOc1ccnc(CS(=O)c2nc3ccccc3[nH]2)c1C (centres undefined)	10µM*	-25%	-1	?	/
CCOP(=S)(OCC)OCCSCC	/	/	3	/	/
CCN(CC)c1ccc(N=Cc2c(O)n(-c3ccccc3)c(=O)[nH]c2=O)cc1	/	?	-10	-13%	7.9µM*
CCN(CC)c1ccc(C=C2C(=O)N(C)C(=S)N(C)C2=O)o1	10µM*	-1%	1	-12%	-2%
O=C1NC(=O)N(c2ccccc2F)C(=O)/C1=C/c1ccc(Sc2nc3ccccc3[nH]2)o1	13µM*	-11%	6	-22%	?
Cc1ccccc1-c1nc(CS(=O)CC(=O)N2CCN(c3cc(Cl)ccc3C)CC2)c(C)o1 (centres undefined)	?	-19%	/	9%	/
COc1cc(OC)c(OC)cc1CN1CCc2nc(N3CCN(c4ccccc4F)CC3)ncc2C1	?	-4%	/	7%	/
Cn1c(O)c(C=NCC2CCNCC2)c(=O)n(C)c1=O	-11%	-6%	0	-14%	?
CCOc1ccccc1-n1c(O)c(C=Nc2ccc(N(CC)CC)cc2)c(=O)[nH]c1=O	?	-30%	-2	-10%	-18%
C[C@@H]1CC[C@H]2[C@@H](C)C(=O)O[C@@H]3OC4(C)CC[C@@H]1[C@]32OO4	-6%	-3%	1	4%	/
O=C(Nc1cccc(OC(=O)N2CCOCC2)c1)N1CCOCC1	-1%	2%	0	-2%	0%
